Shown are actives, neighbours in structure and some others; about 2.3% of the full set was active somewhere.
DENV2 CPE: inhibitors of DENV2 cytopathic effect, primary screen, cell-based, plate reader, single concentration. DENV2-infected cells, cytopathic effect rescue. 1.7% of 350,000 active. CPE inhibition, % at 9.99 µM; in the data active means CPE inhibition above about 20%, passing the limit was not always enough; inconclusive means no clear call, values can overlap the other calls; tested in BHK-21 cells;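 further: 0% = median of neutral control wells and 100% = median of positive control wells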
PDI turbidity: inhibitors of human PDI, primary screen, biochemical, turbidity, single point, plate reader; Protein disulfide-isomerase (Homo sapiens), P07237; PDI insulin aggregation turbidity, A650, 90 min; inhibition, % at 10 µM; 0.052% of 350,000 active;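 active means mean inhibition across replicates of 30% or more, whatever share of single replicates reach that level; inconclusive means mean inhibition below 30% while every single replicate reaches 30%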
SIRT5 block: SIRT5 desuccinylase inhibitors, primary screen, biochemical, fluorescence imaging, single point, set 5. Purified SirT5, succinyl-peptide AMC, trypsin-coupled fluorescence. inhibition, % at 15 µM. AID 652115, 2013. 1.1% of 330,000 active. NAD-dependent protein deacylase sirtuin-5, mitochondrial (Homo sapiens), Q9NXA8; in the data active means inhibition above about 15%; inconclusive means no clear call, values can overlap the other calls
Rtt109 HAT inh: inhibitors of C. albicans Rtt109/Vps75 HAT, primary screen, biochemical, ThioGlo CoA-SH fluorescence, plate reader; AID 540336, 2011; purified Rtt109/Vps75, 4 h; inhibition, % at 34.9 µM; 0.16% of 330,000 active; Histone acetyltransferase RTT109 (Candida albicans (strain SC5314 / ATCC MYA-2876)), …;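 active means inhibition of at least 50% in every replicate; inconclusive means best replicate reaches 50% inhibition but some replicates fall short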
ERp5 inh: inhibitors of ERp5-driven insulin aggregation, primary screen, biochemical, turbidity, absorbance 650 nm, single point | Protein disulfide-isomerase A6 (Homo sapiens), Q15084 | 90 min | inhibition, % at 9.99 µM | 0.05% of 350,000 active;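 active means mean replicate inhibition above about 25%, with every replicate also reaching it, limit read from the data, passing the limit was not always enough; inconclusive means only one of those two criteria met; inactive means neither criterion met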
Target sequence (Q15084 whole entry, looked up): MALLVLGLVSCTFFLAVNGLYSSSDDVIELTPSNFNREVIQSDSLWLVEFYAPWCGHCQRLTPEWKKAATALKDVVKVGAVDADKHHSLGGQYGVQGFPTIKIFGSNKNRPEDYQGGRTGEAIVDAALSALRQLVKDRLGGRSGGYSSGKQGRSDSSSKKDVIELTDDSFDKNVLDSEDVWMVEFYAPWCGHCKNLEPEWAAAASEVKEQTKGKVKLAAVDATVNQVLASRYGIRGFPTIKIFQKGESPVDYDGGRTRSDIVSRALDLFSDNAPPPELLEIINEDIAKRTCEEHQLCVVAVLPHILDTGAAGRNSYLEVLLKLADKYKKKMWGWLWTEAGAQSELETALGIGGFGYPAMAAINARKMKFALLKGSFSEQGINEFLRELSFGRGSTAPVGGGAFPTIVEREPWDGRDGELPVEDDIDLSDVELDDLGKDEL
Active calls of the source: *; ? = inconclusive; / = not tested or not shown.

SMILES	DENV2 CPE	PDI turbidity	SIRT5 block	Rtt109 HAT inh	ERp5 inh
C[C@H](CO)N1C[C@H](C)[C@H](CN(C)Cc2ccc(C(F)(F)F)cc2)Oc2c(NC(=O)NC3CCCCC3)cccc2C1=O	-2	/	4	/	0
O=C1[C@@H](Oc2ccccc2)[C@@H](c2ccncc2)N1c1ccccc1	47*	-5	0	0	-3
Cc1ccc(C(NC(=O)C2CCN(Cc3ccc(Oc4ccccc4)cc3)CC2)c2ccccn2)cc1 (configuration not stated)	4	4	/	/	5
O=C(Cc1cccc(NC(=O)C2CCN(C(=O)C3CCCC3)CC2)c1)Nc1cccc(C(=O)N2CCCC2)c1	-13	-1	/	4	-1
CN1C[C@@H]2[C@H](c3ccccc31)[C@H](CO)N2C(=O)C1CCCCC1	-8	/	0	/	1
CC(C)(C)OC(=O)N1CCC(NC(=O)c2nc[nH]c2C(=O)NCc2ccccc2)CC1	34*	8	/	2	2
COc1cccc(NC(=O)N[C@@H]2C=C[C@H](CC(=O)N3CCN(C)CC3)O[C@H]2CO)c1	8	/	0	/	0
O=C(NC1CCCC1)C(c1ccc(F)cc1)N(C(=O)c1csnn1)c1ccccc1F (configuration not stated)	0	5	-2	-7	2
COc1ccc(C)cc1NC(=O)c1ccc2c(c1)OCO2	/	6	/	4	/
CO[C@@H]1CN(C)C(=O)c2cc(NC(=O)NC(C)C)ccc2OC[C@H](C)N(C(=O)C2CCC2)C[C@@H]1C	-1	/	3	/	6
COc1ccc(CN2C[C@@H](O)COC[C@H]3O[C@@H](CC(=O)NCCN4CCCC4)CC[C@@H]32)cc1	9	/	/	/	/
CCC[C@@H](CN1CCC[C@H]1CN1C(N)=NC[C@H]1CC(C)C)N1C[C@@H](Cc2ccccc2)N(CCc2ccc(Cl)c(Cl)c2)C1=N	55*	22	-4	-6	-13
O=C(C1CCOCC1)N1[C@H](CO)[C@@H](c2ccccc2)C12CN(CCC(F)(F)F)C2	-11	/	-2	/	5
C[C@H](CO)N1C[C@H](C)[C@H](CN(C)C(=O)Nc2ccc3c(c2)OCO3)Oc2c(NS(=O)(=O)c3ccccc3)cccc2C1=O	-5	/	5	/	-2
Cn1ncc(SCc2ccccc2)c(Cl)c1=O	?	1	-2	-1	-3
O=C1C=CC(=O)N1Cc1ccccn1	9	0	21*	-4	3
COc1ccc(S(=O)(=O)Nc2ccc3c(c2)C(=O)N([C@H](C)CO)C[C@H](C)[C@H](CN(C)Cc2ccncc2)OCCCC[C@H](C)O3)cc1	48*	/	0	/	-5
COc1cccc(C#Cc2ccc3c(c2)[C@H]2[C@H](CCN2S(=O)(=O)c2cccc(OC)c2)[C@@H](CO)N3)c1	-5	/	/	/	-10
CCCC#Cc1ccc2c(c1)O[C@H](CN(C)C(=O)Nc1ccccc1F)[C@@H](C)CN([C@H](C)CO)S2(=O)=O	-1	/	21*	/	2
COc1ccc(NC(=O)CN2CCc3ccccc3C2)cc1S(=O)(=O)N1CCOCC1	51*	-2	/	-6	0
CCOC(=O)C(C)Oc1cc(Cl)c(C=O)cc1OC (configuration not stated)	6	0	16*	1	-1
Cc1ccc(C)c(S(=O)(=O)Nc2ccccc2C(=O)Nc2ccc(S(=O)(=O)Nc3ncccn3)cc2)c1	17	11	19*	10	10
CCN(CC)S(=O)(=O)c1ccc(N2CCOCC2)c(NC(=O)c2cccc3c(=O)c(C)c(-c4ccccc4)oc23)c1	-7	-3	-3	14	6
COc1ccc(O)c(C(=O)c2cnc3c(c2)c(C)nn3CCO)c1	?	-5	19*	10	-2
COc1ccc(O)c(/C=N/NC(=O)CN2CCS(=O)(=O)CC2)c1	54*	-15	-6	-23	2
CCOC(=O)C1=CCN(S(=O)(=O)c2ccccc2Br)C1c1ccc(Cl)c(Cl)c1 (configuration not stated)	11	/	25*	/	2
CC1=C(C(=O)OCC(Br)(Br)Br)C(c2cccc([N+](=O)[O-])c2)NC(=O)N1CCCC(=O)O (configuration not stated)	-1	14	23*	5	3

High-throughput results as filed in PubChem BioAssay.
